# In PubChem BioAssay AID1745857 (National Center for Advancing Translational Sciences (NCATS), 2022):
# The campaign covered roughly 120,000 compounds. About 370 (0.31%) were called active. Roughly 4% stayed inconclusive and do not appear here. Calls follow the shape of the full dose curve. The list comes from a sample in which actives are over-represented; it also holds similar structures and randomly drawn compounds. A call without a number means that no potency is given here.
# Assay: Primary qHTS Assay for Foot and Mouth Disease Virus Antivirals against NCGC Sytravon and CBC Compound Libraries: Renilla Luciferase Signal; also: nearly all actives have a fitted effect of over 55% in size
# Details: FMDV replicon cells; series mostly up to 57.5 µM
# Potency is read from the fitted curve at half-maximal effect.
row,Compound,Potency
1,CC(CCN1CCC(C(O)(c2ccccc2)c2ccccc2)CC1)Oc1ccc([N+](=O)[O-])cc1Cl (stereo unspecified),inactive
2,O=C(COc1ncnc2ccccc12)Nc1ccccc1Cl,inactive
3,O=C(OC1CCCCC1=O)c1ccc(Cl)c(Cl)c1 (stereo unspecified),inactive
4,CCN(CC)CCCNC(=O)C(=O)Nc1cccc2[nH]ccc12,inactive
5,Cc1cnc(NC(=O)CNC(=O)c2ccoc2)s1,inactive
6,C=C(C)CN1CCN(CCO)CC1,inactive
7,Oc1c(Cl)cc(Cl)c(Cl)c1Cc1c(O)c(Cl)cc(Cl)c1Cl,10 µM (active)
8,COc1ccc(Nc2nc3ccccc3nc2NS(=O)(=O)c2ccc(OC)cc2)cc1,inactive
9,CC(C)(C)c1ccc2c(c1)OCCOCCOCCOc1ccc(C(C)(C)C)cc1OCCOCCOCCO2,25.1 µM (active)
10,O=C(CCc1ncc(-c2ccc(F)cc2)o1)NCC(c1ccccc1)N1CCCC1 (stereo unspecified),inactive
11,CC(NCc1cccs1)C12CC3CC(CC(C3)C1)C2 (stereo unspecified),inactive
12,Cc1nn(Cc2ccc(F)cc2)c(C)c1NC(=O)c1cc(CC(C)C)on1,25.1 µM (active)
13,COC(=O)Cc1csc(NC(=O)Cc2c(C)c3ccc(OC)cc3oc2=O)n1,inactive
14,CN(C)C(CNC(=O)Cc1n[nH]c(=O)c2ccccc12)Cc1ccccc1 (stereo unspecified),inactive
15,Cn1c(=O)c2nc(SCC(=O)NCc3ccc(Cl)cc3)n(C)c2n(C)c1=O,inactive
16,CCOc1ccccc1OCC(=O)Nc1cccc2ncccc12,8.91 µM (active)
17,CCOC(=O)CN1C(C(=O)c2ccccc2)=C(OC(=O)CC)c2ccccc2S1(=O)=O,inactive
18,COC(=O)CN1CCCC1c1ccsc1 (stereo unspecified),inactive
19,CC(C)COc1ccc(/C=C(\C#N)C(=O)Nc2ccccc2C(=O)O)cc1,inactive
20,COc1ccc(OC)c(C(O)c2nc3ccccc3n2C)c1 (stereo unspecified),inactive
21,O=C(Cc1ccccc1Cl)N1CCN(c2ncnc3nc[nH]c23)CC1,inactive
22,CC(C)(C)C(=O)NCCCC(=O)NCCc1ccccc1,inactive
23,CCOC(=O)c1cnc(Nc2ccccc2)c2ccccc12,inactive
24,COC(=O)c1ccc(Cl)cc1NC(=O)Cn1c(=O)n(Cc2ccc(F)cc2)c(=O)c2ccccc21,inactive
25,NS(=O)(=O)c1ccc(NC(=O)COc2ncnc3ccc(Br)cc23)cc1,inactive
26,CCOC(=O)c1ccc(Oc2coc3cc(OC)ccc3c2=O)cc1,inactive

row,Compound,Potency
1,COc1ccc(-c2c(C)c3ccc(O)c(C)c3oc2=O)cc1,inactive
2,Cc1ccc(CC(=O)N(C)CC(=O)N(CC(C)C)c2c(N)n(CC(C)C)c(=O)[nH]c2=O)cc1C,inactive
3,O=C(NCC1CC1)c1cc(-c2ccncc2)nc2ccccc12,inactive
4,C=C(C)CN1CCN(c2oc(C3CC3)nc2C#N)CC1,inactive
5,Cc1sc2nc(SCc3ccc(Cl)cc3)n(CCCN3CCOCC3)c(=O)c2c1C,inactive
6,N#Cc1ccccc1COC(=O)c1ccccc1NCCO,inactive
7,CCCCCCCCCOc1ccc(C(=O)c2ccccc2)cc1,inactive
8,O=C(NCc1cccnc1)C(=O)NCC(c1cccnc1)N1CCN(c2ccccc2)CC1 (stereo unspecified),inactive
9,Cc1ccc(C(=O)O)cc1S(N)(=O)=O,inactive
10,CC(Oc1ccc(C#N)cc1)C(=O)NC(C1CC1)C1CC1 (stereo unspecified),inactive
11,CCOc1ccc(NC(C)=O)cc1S(=O)(=O)Nc1ccccc1-c1nnc2n1CCCCC2,inactive
12,O=C(Nc1cccc(-c2nc3cc(Cl)ccc3o2)c1)c1ccccc1,inactive
13,CCn1c(C)cc(C(=O)Cn2nc(C)c(C)c(C#N)c2=O)c1C,inactive
14,CC(C)Oc1ccc(C(O)(CC[N+](C)(C)C)C2CCCCC2)cc1 (stereo unspecified),inactive
15,COCCNC(=O)COc1cc(O)c2c(=O)cc(-c3ccccc3)oc2c1,inactive
16,CCc1cccc(NC(=O)c2ccc3c(c2)NC(=O)CS3)c1,inactive
17,NCCOc1ccc(C(F)(F)F)cc1,inactive
18,Cc1ncsc1C(=O)NCc1ccc(N2CCCCCC2)nc1,12.6 µM (active)
19,CCc1cc(C(=O)N2CCN(c3ccccc3OC)CC2)no1,inactive
20,COC(=O)c1[nH]c2ccc(F)cc2c1NC(=O)CCN1CCC(C)CC1,inactive
21,Cc1ccc(CC(=O)NCc2ccc(COC(C)C)cc2)cc1,inactive
22,FC(F)(F)c1ccccc1C(c1ccccc1)N1CCCNCC1 (stereo unspecified),inactive
23,Cc1ccc(NC(=O)Cn2cc(/C=C3\NC(=O)NC3=O)c3ccccc32)cc1,inactive
24,Cc1c(-c2ccccc2)oc2c(C(=O)OCC(=O)C(C)(C)C)cccc2c1=O,inactive
25,O=S1(=O)c2ccc(N3CCN(Cc4ccccc4F)CC3)cc2Oc2ccccc2CN1Cc1cn(Cc2ccc(Cl)cc2)nn1,inactive
26,COCCn1c(SCc2cc(C)ccc2OC)nnc1-c1ccccc1,inactive

row,Compound,Potency
1,Cc1cccc(NC(=O)CN2CCCN(c3ncc(C(F)(F)F)cc3Cl)CC2)c1,inactive
2,CN(C(N)=NC(=O)/C=C/c1ccccc1)C(C#Cc1ccccc1)Cc1ccccc1 (stereo unspecified),inactive
3,Cc1ccc(CNC(=O)c2scnc2C)cn1,inactive
4,CC(C)Sc1c(C(C)C)cnc2c1c(=O)n(C)c(=O)n2C,inactive
5,CC1(C)CC(=O)C2=C(C1)N(Cc1ccccc1)C(CCC1CCCCC1)=NC2(C(F)(F)F)C(F)(F)F,inactive
6,CC(=O)Oc1ccc2c(C)c(-c3ccccc3)c(=O)oc2c1,inactive
7,CN(Cc1ccc2c(c1)OCCO2)CC(O)COc1ccccc1C(C)(C)C (stereo unspecified),inactive
8,CC(Sc1ccc2c(c1)OCCCO2)C(=O)O (stereo unspecified),inactive
9,COc1cccc(CNC(=O)N2CCN(Cc3ccc(Br)s3)CC2)c1,inactive
10,O=C(CN1CCCC(C(F)(F)F)C1)Nc1cccc2ncccc12 (stereo unspecified),inactive
11,COc1ccccc1N1CCN(C(CNC(=O)C(=O)NCc2ccc(C)cc2)c2cccnc2)CC1 (stereo unspecified),7.08 µM (active)
12,CCOCCCNc1oc(-c2ccc(S(=O)(=O)N(C)C)cc2)nc1C#N,inactive
13,Cc1c(-c2nsc(NC(=O)c3cccc(Cl)c3)n2)nnn1-c1ccccc1C(F)(F)F,12.6 µM (active)
14,CC(C)NC(=O)CN1CCCN(C(=O)c2cc3ccccc3n2C)CC1,inactive
15,O=C(O)c1ccc2c(c1)N(Cc1ccc(F)cc1)C(=O)c1ccccc1S2=O (stereo unspecified),8.91 µM (active)
16,COc1c(C)cccc1C(=O)Nc1cccc2ncccc12,inactive
17,Cn1nc(CC(=O)Nc2cccc(Cl)c2)c2ccccc2c1=O,7.94 µM (active)
18,COC(=O)c1ccc(C(=O)NCc2ccccc2C)cc1,inactive
19,CS(=O)(=O)N(CC(=O)N1CCc2ccccc2C1)c1cc(C(F)(F)F)ccc1Cl,inactive
20,COc1ccc(Br)cc1COc1ccc(C#N)cc1,inactive
21,Cc1ccc(-c2csc3c2NC(=O)CC3c2ccc(C)cc2)cc1 (stereo unspecified),inactive
22,Cc1ccc(N/N=C/C=C/c2ccccc2)cc1Cl,inactive
23,COc1ccc(-c2csc3c2NC(=O)CC3c2ccc(OCC(N)=O)c(OC)c2)cc1 (stereo unspecified),2.82 µM (active)
24,O=C(CC1(O)C(=O)N(CN2CCOCC2)c2ccccc21)c1ccc2ccccc2c1 (stereo unspecified),inactive
